The record followed here is PubChem BioAssay (NCI).

“And” between values parts separate entries of the source, which are not always exact repeats. Equal entries are not always repeated. About 79,000 compounds went through this panel and 15% of them were active in at least one assay; those are over-represented in the sample as a whole. A structure can be active in one record and inactive in another. The source made the active and inactive calls. Rule as the data show it: active = growth inhibition above about 70%; inactive = the rest.

This experiment is described as follows: NCI Yeast Anticancer Drug Screen. Data for the rad50 strain (AID 155).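 Also: 0% = growth of vehicle-only cultures of the same strain.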 The note with it: S. cerevisiae rad50 strain growth inhibition; at 5.0 µM (retest, dose inferred, filed as 0.5); stronger effect = higher value. An outline of the steps:
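Compounds were tested on a yeast strain with an engineered DNA damage repair alteration; the reported value is growth inhibition normalised to vehicle treatment.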
Turning to `Oc1c(Cl)cc(Cl)cc1Cc1cc(Cl)cc(Cl)c1O`, the growth inhibition was 93% (active) and 80% (active).
In the case of `COc1cc(OC)c(OC)cc1/C=C\c1ccnc2ccccc12` it was 19% (inactive); in that of `CC(C)C1=CC23CCC4C(C)(C(=O)O)CCCC4(C)C2CC1C1C(=O)OC(=O)C13` (stereo not drawn), 93% (active).
In the case of `CN(C)c1nc(N)c(C#N)c(C#N)c1C#N`, the growth inhibition was 21% (inactive).
In the case of `C/C(=N\NC(=S)N1CCN(c2ccccn2)CC1)c1nccs1` it was 23% (inactive); in that of `CCCCCCCCCCCCCCCCCCOCC(COP(=O)([O-])OCC[N+](C)(C)C)OC` (stereo not drawn), -16% (inactive).
In the case of `COc1ccc2nc(C)cc(NCCCCCCCCCNc3cc(C)nc4ccc(OC)cc34)c2c1`, the growth inhibition was -17% (inactive).
In the case of `CC1CC[P+](c2ccccc2)(c2ccccc2)c2c1ccc1ccccc21` (stereo not drawn) it was 76% (active); in that of `CC(C)C1=C(O)C2=C(C(=O)C1=O)C1(C)CCCC(C)(C)C1CC2O` (stereo not drawn), 42% (inactive); in that of `CC(=O)[O-].[O-]c1c(Cl)cc(Cl)cc1/C=N/Nc1ccccn1.[Zn+2]`, 5% (inactive).
In the case of `O=C(c1ccccc1)C(c1ccccc1)C(O)c1ccc([N+](=O)[O-])cc1` (stereo not drawn) it was 9% (inactive) and 2% (inactive); in that of `Clc1nc(Cl)c(Cl)c(Cl)n1`, 29% (inactive).
In the case of `COc1cccc2c1C(=O)c1c(O)c3c(c(O)c1C2=O)C[C@@](O)(C(C)=O)C[C@@H]3OC1CC(N(C)C)C(O)C(C)O1` (stereo partly drawn) it was 98% (active).
Turning to `CN1C(c2ccccc2)CC(=NOCc2ccccc2)CC1c1ccccc1` (stereo not drawn), the growth inhibition is 83% (active).
In the case of `Cc1ccc(NCCN(C)C)c2c(=O)c3cc(O)ccc3sc12` it was 27% (inactive).
As to `N#CC1(C2SCCS2=O)C2=C(C(=O)c3ccccc3C2=O)N2CCCC21` (stereo not drawn), the growth inhibition was 17% (inactive).
In the case of `CCN(CC)CCC(=O)/C=C/c1ccccc1` it was 31% (inactive); in that of `CC1(O)Cc2c(O)c3c(c(O)c2CC1O)C(=O)C=CC3=O` (stereo not drawn), 9% (inactive); in that of `Cc1ccc2c(c1)C1(C)OC(C=CC1=O)O2` (stereo not drawn), 88% (active).
On to `Fc1cccc(CSC(=S)Nc2ccc(F)c(F)c2)c1`, for which the growth inhibition was 12% (inactive).
In the case of `CCN(CCO)CCNc1ccc(C)c2sc3ccccc3c(=O)c12` it was 36% (inactive).
In the case of `Cc1n(-c2ccccc2)c2c([n+]1Cc1ccc([N+](=O)[O-])cc1)C(=O)c1ccccc1C2=O` it was 1% (inactive).
In the case of `CC(=O)OC1COC(n2c(N)c(C#N)c(-c3ccccc3)c(C#N)c2=S)C(OC(C)=O)C1OC(C)=O` (stereo not drawn) it was -10% (inactive) and 1% (inactive).
Take `O=c1[nH]c2cc([N+](=O)[O-])ccc2nc1/C=C(\O)c1ccc([N+](=O)[O-])cc1`: the growth inhibition was 21% (inactive).
In the case of `Cc1n(Cc2ccccc2)c2c([n+]1C)C(=O)c1ccccc1C2=O` it was 44% (inactive); in that of `CS(=O)(=O)OCCN(CCOS(C)(=O)=O)c1ccc(C=Nc2ccc(-c3csc(Cc4ccccc4)n3)cc2)c(Cl)c1`, 16% (inactive).
In the case of `CCCCCCCCCCS(=O)CC(CO)NC(=O)/C=C/c1c(C)[nH]c(=O)[nH]c1=O` (stereo not drawn) it was 35% (inactive).
In the case of `C/C(=N\O)c1cc(Br)cc([N+](=O)[O-])c1O` it was 1% (inactive).
Consider `COc1cc2c(c(OC)c1OC)-c1ccc(SC)c(=O)cc1C(NC(=O)c1ccccc1)CC2` (stereo not drawn), for which the growth inhibition is -9% (inactive).
In the case of `COc1cccc2c1C(=O)c1c(O)c3c(c(O)c1C2=O)C[C@@](O)(C(C)=O)C[C@@H]3OC1CC(O)C(O)C(C)O1` (stereo partly drawn) it was 45% (inactive); in that of `CCCCCCCc1c(Cl)nc(Cl)nc1Cl`, 11% (inactive); in that of `O=C1/C(=C/c2ccc(Cl)cc2)CNC/C1=C\c1ccc(Cl)cc1`, 83% (active) and 48% (inactive).
In the case of `O=C1C(Cl)=C(N2CCN(C3=C(Cl)C(=O)c4ccccc4C3=O)CC2)C(=O)c2ccccc21` it was 26% (inactive); in that of `O=C1c2ccccc2-n2c1nc1ccccc1c2=O`, 18% (inactive); in that of `Nc1ccc(Cn2ccc3c4c(N)nc(N)nc4ccc32)cc1`, 14% (inactive).
In the case of `Nc1nc(N)c2c(Cl)c(CNc3ccc(Cl)c(Cl)c3)ccc2n1` it was 82% (active).
On to `Cc1cc(NCCCCCCCNc2cc(C)nc3cc([N+](=O)[O-])ccc23)c2ccc([N+](=O)[O-])cc2n1`, for which the growth inhibition was 1% (inactive).
As for `CCCCCCCCCCCCCCCCCC(=O)NCCO`, the growth inhibition was -3% (inactive).
